Screening data from PubChem.
POLI inh: qHTS for Inhibitors of Polymerase Iota. Pol iota fluorescent replication assay, 10 min. Potency, µM (titrated, usually from 115 µM), hits mostly inhibitors. hit rate 1% among 390,000. AID 588590, 2011
Target sequence (Q9UNA4 whole entry, looked up): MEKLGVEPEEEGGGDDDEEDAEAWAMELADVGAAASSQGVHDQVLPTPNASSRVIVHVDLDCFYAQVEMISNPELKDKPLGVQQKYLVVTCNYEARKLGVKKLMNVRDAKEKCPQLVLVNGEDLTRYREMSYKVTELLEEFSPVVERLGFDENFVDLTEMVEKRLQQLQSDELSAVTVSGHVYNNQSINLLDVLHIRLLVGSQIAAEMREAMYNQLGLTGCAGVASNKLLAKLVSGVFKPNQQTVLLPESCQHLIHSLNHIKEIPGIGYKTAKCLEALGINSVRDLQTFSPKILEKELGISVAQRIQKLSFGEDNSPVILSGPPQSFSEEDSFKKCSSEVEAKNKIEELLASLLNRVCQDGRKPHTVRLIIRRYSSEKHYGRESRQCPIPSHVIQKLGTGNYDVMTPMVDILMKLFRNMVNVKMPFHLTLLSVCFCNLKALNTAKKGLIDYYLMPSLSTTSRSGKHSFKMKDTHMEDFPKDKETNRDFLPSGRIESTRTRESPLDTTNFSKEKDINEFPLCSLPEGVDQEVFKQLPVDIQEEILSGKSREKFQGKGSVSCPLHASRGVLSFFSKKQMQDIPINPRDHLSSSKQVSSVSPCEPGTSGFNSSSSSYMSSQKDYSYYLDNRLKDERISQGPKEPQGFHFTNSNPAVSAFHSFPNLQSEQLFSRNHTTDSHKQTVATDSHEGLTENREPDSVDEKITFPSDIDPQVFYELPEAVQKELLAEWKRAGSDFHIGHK
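Pol iota at 10 nM preincubated 15 min with compounds at room temperature; reaction started with fluorescent substrate, 50 nM final. Fluorescence read kinetically at 0 and 10 min; buffer-only wells as negative control.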
PI5P4Ka inh: qHTS for Inhibitors of phosphatidylinositol 5-phosphate 4-kinase (PI5P4K). Phosphatidylinositol 5-phosphate 4-kinase type-2 alpha (Homo sapiens), P48426. PI5P4Kalpha enzyme, ADP-Glo luminescence, 60 min; hits give low values. max response, %. hit rate 1.2% among 330,000; active means max response of -50% or lower; inconclusive means between -30% and -50%; inactive means -30% or higher; further: value at the top dose of about 77 µM
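Human PI5P4Kalpha with substrate in 0.038 M HEPES pH 7.4, 0.28 mM EGTA, 0.1% CHAPS, 5% DMSO; reaction started with 5 microM ATP (final), 60 min at room temperature. ADP formed read by ADP-Glo luminescence.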
POLK inh: qHTS for Inhibitors of Polymerase Kappa; DNA polymerase kappa (Homo sapiens), Q9UBT6; hit rate 0.53% among 400,000; Potency, µM (doses to about 107 µM), most hits filed as inhibitors; AID 588579, 2011; purified Pol kappa, fluorescent DNA synthesis assay, 10 min
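10 nM Pol kappa preincubated 15 min at room temperature with compounds, then reaction started with substrate at 50 nM final. Fluorescence read kinetically at 0 and 10 min; buffer-only wells served as negative control.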
Pol eta inh: qHTS for Inhibitors of Polymerase Eta; hit rate 1.2% among 390,000; recombinant Pol eta, fluorescent DNA replication assay; AID 588591, 2011; Potency, µM (series often up to 114 µM), hits mostly inhibitors; DNA polymerase eta (Homo sapiens), Q9Y253
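Fluorescent replication assay: 50 nM final substrate added after a 15 min room-temperature compound preincubation with 10 nM enzyme. Signal taken at 0 min and again at 10 min.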
POLB inh: qHTS Assay for Inhibitors of DNA Polymerase Beta; Potency, µM (doses to about 114 µM), hits mostly inhibitors; Pol beta primer extension/strand displacement, fluorescence kinetic; hit rate 1.3% among 340,000
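Human Pol beta at 10 nM; strand-displacement substrate 50 nM final. Compound exposure 15 min at room temperature before start, reaction 10 min at room temperature.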
WRN helicase inh: qHTS for Inhibitors of WRN Helicase; hit rate 0.46% among 360,000; Potency, µM (highest dose often 114 µM), hits mostly inhibitors; AID 651768, 2012; Bifunctional 3'-5' exonuclease/ATP-dependent helicase WRN (Homo sapiens), Q14191; WRN helicase unwinding, fluorescent forked duplex, kinetic; further: nearly all actives have a fitted effect of over 55% in size
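Fluorescence dequenching readout, ex 525 nm/em 598 nm, kinetic mode: forked duplex DNA (100 nM final) with adjacent fluorophore and quencher unwound by WRN (20 nM final) with 2 mM ATP. Compound preincubation 15 min, room temperature.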
Numbers stand for hits; i = inactive; ? = inconclusive; nt = not tested or not shown; [ ] = dose if it differs, or a comment. Compounds with a hit are over-represented: about 2.8% of the library has one in this group of screens. Unless noted, the call rests on the fitted dose curve; in most records, active means well fitted curve in the direction sought with a large enough effect; inconclusive means small, poorly fitted or top-dose-only effect, or another doubt; inactive means no such curve, though single readings can be large; an effect the other way counts as inactive or inconclusive.

SMILES	POLI inh	PI5P4Ka inh	POLK inh	Pol eta inh	POLB inh	WRN helicase inh
O=C(CSc1ccccn1)Nc1cccc(NC(=O)CSc2ccccn2)n1	?	nt	i	i	10µM	i
CC(C)NC(=O)Nc1ccc2c(c1)C(=O)N([C@@H](C)CO)C[C@H](C)[C@H](CN(C)S(=O)(=O)c1ccccc1)OCCCC[C@H](C)O2	nt	i	nt	i	nt	i
OCC[C@@H]1C[C@@H](O)[C@H](O)[C@]2(CCCCO2)O1	i	i	i	i	i	i
Cc1cc(NS(=O)(=O)c2ccc(NC(=O)c3cnc4sccn4c3=O)cc2)nc(C)n1	?	i	?	8.9µM	?	i
CCOCCCN1C(=O)CN(C2CCCCCC2)C(=O)C1c1ccc(OC(C)C)c(OC)c1 (stereo not drawn)	i	nt	i	i	i	nt
CCOc1cc(/C=C2/C(=N)N3C(=NC2=O)SN=C3S(=O)(=O)CC)ccc1OC(=O)c1ccco1	?	?	i	79µM	i	i
CC(=O)Cn1nnc2sc3c(c2c1=O)CCC(C(C)(C)C)C3 (stereo not drawn)	i	i	i	i	i	i
COc1cc(C2C(C#N)=C(N)Oc3n[nH]c(-c4cccnc4)c32)cc(Br)c1O (stereo not drawn)	?	-63	i	i	i	i
C[C@H]1c2cccc(O)c2C(O)=C2C(=O)[C@]3(O)C(O)=C(C(N)=O)C(=O)[C@@H](N(C)C)C3[C@@H](O)C21 (stereo partly drawn)	i	i	i	i	nt	i
CCOC(=O)C1=C(C)N[C@@]2(O)c3ccccc3C(=O)[C@@]12O	i	i	i	i	i	i
O=C(O)CSc1ncnc2c1oc1ccccc12	i	i	i	i	i	i
O=C(Nc1ccc2[nH]ccc2c1)c1ccccc1	i	i	i	i	i	i
O=C(/C=C/c1ccco1)N1CCN(c2ncccn2)CC1	i	i	i	?	?	i
CSc1ccc(/C=C(/NC(=O)c2ccccc2)C(=O)NCCN2CCOCC2)cc1	i	i	i	i	i	i
COc1cc(S(=O)(=O)N2CCOCC2)ccc1NC(=O)COC(=O)c1ccc(Cl)nc1	i	i	i	i	nt	i
COc1ccc(N(CC(C)C)S(=O)(=O)c2nnc(NC(=O)c3ccco3)s2)cc1	?	?	i	79.4µM	i	i[11.6 µM]
CCc1ccc(-c2csc(NC(=O)C3CC(=O)N(c4ccc5c(c4)OCCO5)C3)n2)cc1 (stereo not drawn)	89µM	?	i	i	?	i
CCOC(=O)C1=CCC(c2cccc(C)c2)N(S(=O)(=O)c2ccc(C)cc2)C1 (stereo not drawn)	nt	i	nt	nt	nt	i
O=C(N/N=C/c1ccc2ncccc2c1)c1ccco1	i	-77	i	i	i	i
O=[N+]([O-])c1cc2c(cc1CN1CCN(CCOCCO)CC1)OCO2	7.9µM	i	?	i	i	i[11.6 µM]
O=C(CSc1nc2c([nH]c3ccccc32)c(=O)n1-c1ccccc1)Nc1cccc(C(F)(F)F)c1	i	nt	i	i	i	nt
Oc1ccc(N=Cc2ccc(-c3cccs3)s2)cc1	?	nt	i	32µM	?	50µM
CCCOC(=O)C1=C(C)N(C)C(=O)NC1c1cc2c(cc1[N+](=O)[O-])OCO2 (stereo not drawn)	4.5µM	i	79µM	i	?	i[11.6 µM]
Cc1cc(C)n(C(CC(=O)N2CCc3ccccc3C2)C(=O)O)n1 (stereo not drawn)	79µM	nt	?	i	?	i
CCCCCCCCCC(=O)O	i	i	i	i	nt	i
SMILES	POLI inh	PI5P4Ka inh	POLK inh	Pol eta inh	POLB inh	WRN helicase inh
C=CCn1c(SCC(=O)Nc2ccc(C(=O)O)cc2)nc2scc(-c3ccccc3)c2c1=O	i	-91.6	i	i	nt	i
Oc1nc(Nc2ccc(Cl)cc2Cl)sc1/C=C1\C=Nc2ccccc21	?	-56.5	i	14.1µM	?	?
COc1ccccc1-c1nc2c(c(SCC(=O)Nc3ccccc3F)n1)Cc1c(CO)cnc(C)c1O2	i	nt	i	i	79.4µM	nt
O=C(O)c1cccc(CN2C(=O)c3ccccc3C2=O)c1	i	i	i	i	i	i
COc1ccc(C2SCC(=O)N2c2ccccc2)cc1 (stereo not drawn)	i	i	i	i	i	i
O=C(CC1SC(=O)N(c2ccccc2)C1=O)Nc1ccccc1 (stereo not drawn)	?	nt	i	i	i	39.8µM
Cc1nc2c(C(=O)NCCc3ccc(Cl)cc3)c[nH]n2c(=O)c1Cc1ccc(Cl)cc1	79µM	nt	?	89µM	22µM	nt
C=CCOc1ccc(C2/C(=C(\O)c3ccc4c(c3)CC(C)O4)C(=O)C(=O)N2CCN2CCOCC2)cc1OCC (stereo not drawn)	i	i	i	i	i	i
Cc1ccc(SCc2ccc(C(=O)NCc3ccncc3)cc2)cc1	28µM	nt	i	?	?	i[11.6 µM]
Cc1cc(NC(=O)C2CC=CCC2C(=O)O)no1 (stereo not drawn)	i	i	i	?	22µM	i
O=C(O)c1ccc2c(c1Nc1ccccc1)C(=O)c1ccccc1C2=O	i	-54	i	?	i	i[11.6 µM]
O=C(CNC(=O)c1ccccc1F)N/N=C/c1cc(Br)ccc1OC(=O)/C=C/c1ccco1	?	i	?	i	?	i
Cc1ccccc1/C=N/NC(=O)c1ccc(-n2cnnn2)cc1	i	i	i	i	nt	i
CCOc1cc(NC(=O)c2ccco2)c(OCC)cc1NC(=O)CCc1ccc(OC)cc1	nt	nt	nt	nt	i	nt
CCOCCCn1c(=N)c(C(N)=S)cc2c(=O)n3cccc(C)c3nc21	?	nt	i	i	i	i
O=[N+]([O-])c1ccc(-c2c[nH]c(=S)[nH]2)cc1	?	-77	?	40µM	?	i[11.6 µM]
O=C(CN1C(=O)N/C(=C\c2ccccc2OCc2ccc(C(=O)O)cc2)C1=O)Nc1ccc(F)cc1	?	i	?	i	79µM	i
CCc1nc(SC)ncc1C(=O)NCc1cccc(Br)c1	i	nt	i	i	i	nt
CCc1ccc(C(=O)c2cn(CC(=O)NCCc3ccccc3)c3nc(C)ccc3c2=O)cc1	i	nt	i	i	?	nt
CC(C)c1ccc(/C=C/c2[nH]c(=O)[nH]c(=O)c2[N+](=O)[O-])cc1	?	-57.5	i	?	i	i
O=C(COCc1cc(-c2ccco2)on1)Nc1ccc(OC(F)(F)F)cc1	i	nt	i	i	?	nt
CSc1ccccc1NC(=O)c1cc2c(=O)n3ccccc3nc2s1	i	i	i	i	i	?
CCN(CC)S(=O)(=O)c1ccc(N=NC2=C(O)CCCC2=O)cc1	i	i	i	i	i	i
COc1ccccc1C(=O)Nc1nnc([C@H]2C[C@H](O)[C@@H](CO)O2)s1	nt	i	nt	nt	nt	i
CCN(CC)C(=O)CC(c1ccc(OC)cc1)c1c(OC)cc(OC)c2ccc(=O)oc12 (stereo not drawn)	79µM	i	?	?	?	i
CCc1ccc(/C=C/C(=O)C2C(=O)c3ccccc3C2=O)cc1	?	nt	i	i	i	i
CCOC(=O)c1cc(S(=O)(=O)Nc2ccc(F)cc2F)cn1C	i	i	i	i	i	i
N#CC1=C(N)Oc2n[nH]c(-c3cccs3)c2C1c1cccnc1 (stereo not drawn)	?	-50.1	i	i	i	i
